Screens from PubChem BioAssay.
This is a sample that favours compounds with a hit; in the whole collection about 12% have one here.
FMDV antiviral = foot and mouth disease virus antiviral activity. 410,000 compounds, 1.2% hits. AID 1159524. FMDV antiviral cell-based qHTS. Potency, µM (top dose mostly 57.9 µM), usual class: inhibitors; calls by dose curve; tested in HEK293T cells; also: read-out not given here; nearly all actives have a fitted effect of over 45% in size
Shiga toxin inh = blocks Shiga toxin action in Vero cells; Vero cells, Shiga toxin protein synthesis inhibition reporter; inhibition, % at 38.7 µM; 290,000 compounds, 9.2% hits; in the data active = inhibition mostly above about 28%, no sharp cut-off; inactive = mostly below about 43%
CHX counter = affects cycloheximide protein synthesis inhibition readout, counter-screen; max response, %; cell reporter, cycloheximide protein synthesis inhibition counterscreen; AID 2314; 300,000 compounds, 12% hits; in the data active = max response mostly above about 13%, no sharp cut-off; inactive = mostly below about 14%; also: read at 38.3 µM for the half of the compounds with a filed dose
Sm TGR inh = inhibitors of Schistosoma mansoni thioredoxin glutathione reductase | AID 485364 | Q962Y6 | 360,000 compounds, 3% hits | Potency, µM (top dose mostly 114 µM), actives largely listed as inhibitors | purified TGR, DTNB reduction, TNB absorbance 405 nm; active = well fitted inhibition curve with a large enough effect; inconclusive = small, poorly fitted or top-dose-only effect; inactive = no such curve, though single readings can be large or run the other way; also: nearly all actives have a fitted effect of over 60% in size
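TGR 20 nM + NADPH 100 uM (dispensed conc.), cpd preinc 15 min RT; start with NADPH (500 uM addition) then DTNB (15 mM addition). Kinetic TNB absorbance, 405 nm filter. Four-parameter Hill fit across titration.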
Large screens that a line does not name were inactive.

CCOC(=O)c1c(-c2ccc(C)cc2)csc1NC(=O)CCN1CC(C)OC(C)C1 (stereo not drawn)	FMDV antiviral 28µM
CCCCc1nn2c(=O)cc(COC(=O)CNC(=O)COc3ccc(C)cc3)nc2s1	none (no result: Shiga toxin inh, CHX counter)
CN1C/C(=C/c2ccccc2[N+](=O)[O-])C(=O)/C(=C\c2ccccc2[N+](=O)[O-])C1	FMDV antiviral 18µM (no result: Shiga toxin inh, CHX counter, Sm TGR inh)
CCCCCN1C(=O)c2ccccc2[C@@]2(C(=O)OCC)Cc3cc(OC)ccc3[C@@H]12	FMDV antiviral 10µM (no result: Shiga toxin inh, CHX counter, Sm TGR inh)
COc1ccc(C(=O)N2CCN(C3CCCCC3)CC2)cc1OC	none
CC1Cc2cc(S(=O)(=O)N3CCN(c4ccccc4F)CC3)ccc2N1C(=O)C1CCC1 (stereo not drawn)	none (no result: Shiga toxin inh, CHX counter)
C=CCOc1ccc(Br)cc1/C=N/O	none
CNS(=O)(=O)c1cnccc1N1CCN(c2cccc(Cl)c2)CC1	none
CCC(=O)Nc1ccc(C(=O)NCc2ccccn2)cc1	none (no result: Sm TGR inh)
O=C(OCCN1CCOCC1)c1ccccc1	none
Cc1nc2nncn2c(N2CCN(c3ccccc3)CC2)c1C	none (no result: Shiga toxin inh, CHX counter)
N/C(=N\OC(=O)c1csnn1)c1ccc(C(F)(F)F)cc1	Shiga toxin inh 72, CHX counter 40
CCOC(=O)[C@]12Cc3c(cc(OC)c(OC)c3OC)[C@H]1N(CCC(=O)OC)C(=O)c1cc(OC)ccc12	FMDV antiviral 28.2µM (no result: Shiga toxin inh, CHX counter, Sm TGR inh)
CN(C)c1ccc(-c2n(C)c3ccccc3[n+]2C)cc1	Shiga toxin inh 52, CHX counter 27 (no result: FMDV antiviral)
Cc1ccc(/C=C/C(=O)Nc2ccc(Cl)cc2Cl)cc1	none (no result: Shiga toxin inh, CHX counter)
CCCCS(=O)(=O)CC(O)CSc1nc(-c2ccc(C)cc2)cc(-c2ccccc2)c1C#N (stereo not drawn)	none (no result: Shiga toxin inh, CHX counter)
Cc1nc2ccc(NC(=O)Cc3ccccc3F)cc2s1	Shiga toxin inh 102.6, CHX counter 58.2 (no result: Sm TGR inh)
CC(C)Cc1nc2oc3c(Cl)ncnc3c2c2c1CCCC2	FMDV antiviral inconclusive, Sm TGR inh inconclusive
Cc1ccc(S(=O)(=O)N2CCCc3cc(NS(=O)(=O)c4ccc(F)cc4)ccc32)cc1	none (no result: Shiga toxin inh, CHX counter)
COc1ccc(N(CC(=O)Nc2ccccc2C(N)=O)S(=O)(=O)c2ccc(C)c([N+](=O)[O-])c2)cc1	CHX counter 23 (no result: Sm TGR inh)
COc1ccc(C(=O)OCCN2CCOCC2)cc1	Shiga toxin inh 44, CHX counter 25
COCCn1c(C)cc(/C=N/NC(=O)c2cccnc2)c1C	Shiga toxin inh 68.8, CHX counter 22.4
O=C(NCCCN1CCCC1=O)c1ccc2c(c1)OCO2	Shiga toxin inh 59.0, CHX counter 15.0
CCOC(=O)c1[nH]c(C)c(C(=O)Nc2ccc(C)cc2C)c1C	none
COc1cccc(-c2nc(Oc3cc(C)cc(C)c3)c3ccccc3n2)c1O	none (no result: FMDV antiviral)
O=C(O)C1CCN(C(=O)CCN2C(=O)S/C(=C\c3ccccc3)C2=O)CC1	none
Nc1n[nH]c(N)c1N=Nc1ccc(Cl)cc1	CHX counter 47.4
O=C(NN=C1C2CC3CC(C2)CC1C3)c1cccs1	Shiga toxin inh 73, CHX counter 48 (no result: FMDV antiviral)
CC(=O)Nc1ccc(N/C=C/C(=O)C(C)(C)C)cc1	Shiga toxin inh 39, CHX counter 18
CC(C)(C)c1cc(NC(=O)CCl)n(-c2ccccc2)n1	FMDV antiviral inconclusive, Sm TGR inh 12.6µM
CCNC(=O)Nc1nc2ccccc2s1	Shiga toxin inh 60, CHX counter 44
COc1cccc([C@@H]2Oc3ccc(OC)cc3C(=O)[C@H]2OC(=O)N[C@H](C)C2CCCCC2)c1	none (no result: FMDV antiviral)
Cc1cccc(NC(=O)c2ccc(OC3CSC3)cc2)c1	Shiga toxin inh 62, CHX counter 43
O=C(O)c1cc(Nc2nc(N3CCOCC3)nc(N3CCOCC3)n2)ccc1Cl	none
O=C(CC1SC2=NCCN2C1=O)Nc1ccc(Br)cc1 (stereo not drawn)	none
O=C(c1ccc(SCc2ccco2)c([N+](=O)[O-])c1)N1CCOCC1	none (no result: Sm TGR inh)
CC(=O)Nc1cccc(NC(=O)c2cc(C)on2)c1	Shiga toxin inh 53, CHX counter 21
Nc1[nH]ncc1N=Nc1ccc(Cl)cc1	Shiga toxin inh 98.2, CHX counter 55.2
COC(=O)c1ccc(CN(C)S(=O)(=O)c2ccc(C)cc2)o1	none (no result: FMDV antiviral)
Cc1nc2cccc(C(=O)Oc3ccc([N+](=O)[O-])cc3)c2o1	none
Cc1nc2ccc(NC(=O)Cc3cccc(F)c3)cc2s1	Shiga toxin inh 38.9, CHX counter 36.0
O=C(CN1CCN(c2ccccn2)CC1)Nc1ccc2ccccc2c1	Shiga toxin inh 60, CHX counter 45
Cc1nn(C)cc1CNC(=O)Nc1cccc(Cl)c1	Shiga toxin inh 90, CHX counter 67
CSc1nc(/C=C2\C=Nc3ccccc32)c(O)n1C	Shiga toxin inh 117, CHX counter 17
COc1ccccc1N1CCN(C(=O)c2ccccc2SCC(=O)N2CCCC2)CC1	none (no result: Shiga toxin inh, CHX counter)
CC(/C=C1\SC(=O)N(CC(=O)Nc2ccc(O)cc2)C1=O)=C\c1ccccc1	Shiga toxin inh 40.4
N#CC1=C2SCN(c3ccccc3)CN2C(=O)CC1c1ccccc1Cl (stereo not drawn)	Sm TGR inh 22.4µM
Nc1ccc2nc(-c3ccc(O)cc3)sc2c1	FMDV antiviral inconclusive (no result: Shiga toxin inh, CHX counter)
CC(C)(C)Cc1nnc(NC(=O)CSc2ccccc2)s1	CHX counter 12.5
CC(=O)c1ccc(OCC(=O)OCc2cc(-c3ccco3)on2)cc1	Sm TGR inh 50.1µM (no result: Shiga toxin inh, CHX counter)
COc1ccc(C(=O)Nc2ccc3ccccc3c2)cc1	Sm TGR inh inconclusive
Cc1c(C(=O)Nc2ccncc2)oc2ccccc12	CHX counter 35
COc1cc(-c2cc(C(=O)NCc3ccco3)c3ccccc3n2)cc(OC)c1OC	CHX counter 23
CC(C)Oc1ccc(CNC(=O)c2ccccc2NC(=O)c2nsc3ccccc23)cc1	none (no result: Shiga toxin inh, CHX counter)
O=C(NCc1ccco1)c1ccc2c(c1)N(Cc1ccccc1F)C(=O)c1ccccc1S2=O (stereo not drawn)	none (no result: Shiga toxin inh, CHX counter)
Cc1ccc(NC(=O)c2oc3ccccc3c2C)nc1	Shiga toxin inh 88, CHX counter 63
CC(C)Nc1nnc(SCC(=O)Nc2ccc3c(c2)C(=O)c2ccccc2C3=O)s1	Shiga toxin inh 70, CHX counter 41
Cc1ccc(C2=Nc3ccccc3NC(c3ccncc3)=N2)cc1	FMDV antiviral inconclusive (no result: Shiga toxin inh, CHX counter)
O=C(O)c1ccc2c(c1)C(=O)/C(=C/c1ccccc1)C2=O	none
CCc1ncc(CN2CCCC(C(=O)Nc3cccc(-c4cccc(C)c4)c3)C2)cn1 (stereo not drawn)	none
Cc1cccc2c1OCC/C2=N\NC(=O)COc1ccccc1	Shiga toxin inh 133.1, CHX counter 59.8
COc1ccc(CNC(=O)Cc2c(C)c3ccc(O)cc3oc2=O)cc1	none (no result: Shiga toxin inh, CHX counter)
COc1ccccc1CNC(=O)CSc1ccc(-c2sc(-c3ccccc3)nc2C)nn1	none (no result: Shiga toxin inh, CHX counter)
Oc1cccc(/C=N/NC(=S)Nc2cccnc2)c1O	Shiga toxin inh 45, CHX counter 30
Cc1ccc(C(C)(O)CS(=O)(=O)Cc2ccccc2Cl)cc1 (stereo not drawn)	Sm TGR inh 50.1µM
Cn1nc(C(=O)N2CCCC2)c2ccccc2c1=O	none
Cc1cccc(NC(=O)c2ccc(N3CCOCC3)c([N+](=O)[O-])c2)n1	Shiga toxin inh 72, CHX counter 38
COc1ccc(Cl)cc1NC(=O)c1cn(C2CCCC2)c(=O)c2c1c1ccccc1n2C	none (no result: Shiga toxin inh, CHX counter)
Fc1ccc(-n2nnc(-c3cccnc3Cl)n2)cc1	Shiga toxin inh 89, CHX counter 54
CCOc1ccc(C(=O)N2CCc3ccccc32)cc1	Shiga toxin inh 64, CHX counter 44
